Data published in PubChem BioAssay (Tox21).
Results filed as inconclusive are left out. A call without a number means that no potency is given here. The source holds several records for some structures; these can differ, active in one and inactive in another. The source made the active and inactive calls. The call rests on the fitted dose curve; in most records, active means well fitted cell-killing curve with a large enough effect in the repeat runs; inconclusive means weak or mixed curves, or effect the other way; inactive means no such curve, though single readings can be large or run the other way.

Experiment: qHTS assay to identify small molecule antagonists of the sonic hedgehog signaling (Shh) pathway - cell viability counter screen (AID 1259367); further: nearly all actives have a fitted effect of over 55% in size
Conditions: NIH/3T3 Gli1-Luc viability, CellTiter-Fluor, 24 h; series mostly up to 92.4 µM
Source text: National Center for Advancing Translational Sciences [NCATS]
NIH Chemical Genomics Center [NCGC]
U.S. Environmental Protection Agency [EPA]
National Institutes of Environmental Health Sciences [NIEHS]
National Toxicology Program [NTP]
U.S. Food and Drug Administration [FDA]
The sonic hedgehog (Shh) pathway is essential for normal embryonic development. Dysregulation of the Shh pathway can cause severe developmental defects in organs. Therefore chemicals that interfere with the pathway are potential developmental toxicants. A cell line designated 3T3Gli1-Luc (DMB/OARSA/CFSAN/FDA, Laurel, MD), a NIH/3T3 derived clone containing stably integrated Gli1-Luc reporter is used to detect chemical interference of the Shh pathway, by changes in the expression of the firefly Luc gene under the control of the Gli1 transcriptional response element. This cell line was used to screen Tox21 libraries for identifying and prioritizing the potential developmental toxicants that interfere Shh pathway. Conditioned medium-stimulated mode was used to screen for chemicals inhibiting Shh signaling. The cytotoxicity of the compounds was tested in parallel by measuring the cell viability using CellTiter-Fluor assay system (Promega, Madison, WI) in the same wells.
Tox21 Assay Protocol Summary:
3T3 Gli1-Luc cells were dispensed at 2,000 per well in 5uL of culture medium into white solid bottom 1536-well plates (Greiner Bio-One, Monroe, NC) using a Multidrop Combi (Thermo Scientific, Waltham, MA) dispenser. The assay plates were incubated at 37 C and 5% CO2 for 4hr, and then 23nL of compounds dissolved in DMSO and positive control were transferred using a Pintool station (Wako, San Diego, CA). The compound transfer was followed by the addition of 1ul conditioned medium or assay buffer using two separate tips of Flying Reagent Dispenser (FRD, Aurora Discovery, San Diego, CA). The assay plates were incubated at 37C and 5% CO2 for 24hr. For viability read, after 23hr of compound treatment, 1uL of CellTiter-Fluor reagent (Promega Corporation, Madison, WI) was added to each well of the assay plates using Flying Reagent Dispenser (FRD, Aurora Discovery, San Diego, CA) and incubated the assay plates at 37C for 1hr. The fluorescence signal was quantified using a ViewLux plate reader (Perkin Elmer, Shelton, CT).
Potency means the concentration at half of the fitted maximal effect.

Compound | Potency | viability change, negative = cytotoxic
Cc1cccc(O)c1 | inactive | –
O=C(OCCOCCOC(=O)c1ccccc1)c1ccccc1 | inactive | –
C=C(C)C(=O)Nc1ccc(Cl)c(Cl)c1 | inactive | –
c1ccc2scnc2c1 | inactive | –
O=C(CC(C(=O)OC1CCCCC1)S(=O)(=O)O)OC1CCCCC1 (stereo not given) | inactive | –
CC(=O)CC(=O)Nc1ccccc1 | inactive | –
O=C(O)CCCCCCCCCCC(=O)O | inactive | –
O=C(O)c1ccc(C(=O)O)cc1 | inactive | –
CC1=CCC2CC1C2(C)C (stereo not given) | inactive | –
O=c1[nH]c(=O)n([C@H]2CCCO2)cc1F | inactive | –
CCc1ccc(CCOc2ccc(CC3SC(=O)NC3=O)cc2)nc1 (stereo not given) | inactive | –
N[C@@H](Cc1cc(I)c(Oc2cc(I)c(O)c(I)c2)c(I)c1)C(=O)O | inactive | –
Fc1ccc(Br)cc1 | inactive | –
O=C=NCCCCCCN=C=O | inactive | –
C=CCNC(N)=S | inactive | –
CCCCCOC(C)=O | inactive | –
CCCCCCCCCCCCS | inactive | –
OC[C@H]1O[C@@](CO)(O[C@H]2O[C@H](CO)[C@@H](O)[C@H](O)[C@H]2O)[C@@H](O)[C@@H]1O | inactive | –
c1ccc2c(c1)ccc1ccccc12 | inactive | –
O=S(=O)(O)c1ccc2ccccc2c1 | inactive | –

Compound | Potency | viability change, negative = cytotoxic
CCc1cccc(C)c1N | inactive | –
Cc1ccc(N(C)C)cc1 | inactive | –
c1c[nH]cn1 | inactive | –
O=C(O)c1cc(C(=O)O)cc(S(=O)(=O)O)c1 | inactive | –
O=S1(=O)CC=CC1 | 46.9 µM (active) and inactive | –
O=C1CCC(N2C(=O)c3ccccc3C2=O)C(=O)N1 (stereo not given) | inactive | –
O=C(O)c1cc(O)c(O)c(O)c1 | inactive | –
NNc1nncc2ccccc12 | 61.1 µM (active) | 1.95% [at 19 µM] (inactive)
Cc1cc(C)c(C)cc1C | inactive | –
c1ccc(OCCOc2ccccc2)cc1 | inactive | –
O=C(O)CCCC[C@@H]1SC[C@@H]2NC(=O)N[C@@H]21 | inactive | –
CCCCC(CC)COC(=O)C(C#N)=C(c1ccccc1)c1ccccc1 (stereo not given) | inactive | –
CC1CCC2CC1C2(C)C (stereo not given) | inactive | –
CC(C)(C)[C@@H](O)[C@@H](Cc1ccc(Cl)cc1)n1cncn1 | inactive | –
CCCCCCCC(=O)OC | inactive | –
CSCCC=O | inactive | –
Nc1cc([N+](=O)[O-])ccc1O | inactive | –
O=c1[nH]nnc2ccccc12 | inactive | –
CCCSc1ccc2nc(NC(=O)OC)[nH]c2c1 | 2.17 µM (active) | –
